Only a selection was taken, and hits are over-represented in it overall.
ALOX12 inh: ALOX12 (human) lipoxygenase inhibition | purified 12hLO, xylenol orange hydroperoxide absorbance | P18054 | 580,000 tested, 1.1% active | Potency, µM (series often up to 108 µM), actives largely listed as inhibitors
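Purified human 12hLO (150 nM final) in 25 mM Hepes, 0.01% Triton X-100, pH 7.0 was preincubated 15 min at room temperature with compound. Then 40 uM arachidonic acid was added, 30 min. Hydroperoxide was read by Fe-XO absorbance ratio 573/405 nm.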
VDR inh: blocks the human vitamin D receptor; Potency, µM, hits mostly inhibitors; 400,000 tested, 0.93% active; AID 504847; VDR-SRC2-3 peptide fluorescence polarization, 2 h
Target sequence (P11473 whole entry, looked up): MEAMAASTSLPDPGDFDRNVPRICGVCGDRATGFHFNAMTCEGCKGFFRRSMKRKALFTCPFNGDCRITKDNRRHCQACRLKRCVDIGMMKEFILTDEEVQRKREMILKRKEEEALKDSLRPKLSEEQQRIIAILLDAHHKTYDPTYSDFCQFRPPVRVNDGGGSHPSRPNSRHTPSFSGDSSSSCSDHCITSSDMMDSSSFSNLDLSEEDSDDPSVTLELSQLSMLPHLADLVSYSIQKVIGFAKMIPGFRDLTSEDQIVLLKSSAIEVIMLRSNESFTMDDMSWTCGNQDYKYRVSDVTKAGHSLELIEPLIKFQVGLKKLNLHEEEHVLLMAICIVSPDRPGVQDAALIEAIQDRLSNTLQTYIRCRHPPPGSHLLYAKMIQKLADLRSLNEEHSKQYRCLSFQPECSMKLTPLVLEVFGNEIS
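FP read-out; VDR + SRC2-3 coactivator peptide; 23 nl compound by pintool; 2 h RT incubation; reagents held at 4 deg C, protected from light.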
Sfp PPTase inh: blocks B. subtilis Sfp PPTase activity | Q9F4F7 | Biochemical Sfp PPTase activity, qHTS | Potency, µM, actives largely listed as inhibitors | 310,000 tested, 3.5% active | AID 1490;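 also: the enzyme is Sfp with the accession as filed and its product quenches rhodamine fluorescence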
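With Hepes-Na pH 7.6 buffer containing 10 mM MgCl2, Sfp (15 nM) modified BHQ-2-YbbR (12.5 uM) using rhodamine-CoA (5 uM). Two reads 30 minutes apart at 525/598 nm yielded each well's rate.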
GRP78 ERSR act: inducers of ER stress response in human glioma cells | U87-MG GRP78 promoter luciferase reporter, 16 h | 420,000 tested, 0.02% active | Potency, µM, most hits filed as activators | AID 602332; also: series mostly up to about 76 µM; nearly all actives have a fitted effect of over 35% in size
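Stably transfected U87-MG glioma cells carrying a GRP78-based luciferase sensor; 16 h compound incubation. Luminescence end-point read 10 min after Bright-Glo addition at room temperature.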
G9a inh: inhibitors of human histone lysine methyltransferase G9a | Potency, µM (series often up to 102 µM), most hits filed as inhibitors | G9a H3K9 monomethylation, AlphaScreen, 2 h | AID 504332 | 350,000 tested, 8.8% active; also: nearly all actives have a fitted effect of over 75% in size
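Readings reflect AlphaScreen signal from monomethyl-H3K9 antibody detection. HMT at 20 nM; substrate b-H3K9 500 nM; cofactor SAM 20 uM; 2 h RT reaction; compounds tested as titrations in qHTS with 15 min preincubation.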
Each line names hits and unclear results; the compound was inactive in the other large screens; ! = not confirmed by another sample. Calls follow the shape of the dose curve; as a rule, active = well fitted curve in the direction sought with a large enough effect; inconclusive = small, poorly fitted or top-dose-only effect, or another doubt; inactive = no such curve, though single readings can be large; an effect the other way counts as inactive or inconclusive.

Cc1ncc2c(n1)C[C@@H]1CC[C@H]2N1C(=O)CCCc1ccccc1	none (no result: VDR inh, Sfp PPTase inh, GRP78 ERSR act, G9a inh)
CC(C)C[C@H]1C(=O)N2CCCC2[C@]2(O)O[C@](NC(=O)[C@@H]3C=C4c5cccc6[nH]cc(c56)CC4N(C)C3)(C(C)C)C(=O)N12 (stereo partly drawn)	G9a inh 40µM
O=C1Nc2ccccc2C12CCN(Cc1cccc3ccccc13)CC2	none (no result: VDR inh, Sfp PPTase inh, GRP78 ERSR act, G9a inh)
CCCC(C)c1nnc(NC(=O)CCS(=O)(=O)c2ccccc2)s1 (stereo not drawn)	ALOX12 inh inconclusive, VDR inh 25.1µM, Sfp PPTase inh 17.8µM, G9a inh 3.98µM
COc1ccc(CNCCc2c[nH]c3ccccc23)cc1	ALOX12 inh 0.63µM (no result: VDR inh, Sfp PPTase inh, GRP78 ERSR act, G9a inh)
C/C(=N\NP(=S)(c1ccccc1)c1ccccc1)c1ccc(O)cc1O	none
Cc1cccc(C(=O)N2CCC3(CC2)c2nccn2-c2ccccc2CN3C)c1	none (no result: VDR inh, Sfp PPTase inh, GRP78 ERSR act, G9a inh)
O=[N+]([O-])c1cc(S(=O)(=O)c2ccc(O)c([N+](=O)[O-])c2)ccc1O	ALOX12 inh inconclusive, G9a inh inconclusive
CN1CCNc2cc(Nc3ccc(F)cc3)ncc2C1	none (no result: VDR inh, Sfp PPTase inh, GRP78 ERSR act, G9a inh)
CCOc1cc(/C=C2/C(=O)NC(=O)N(c3ccc(CC)cc3)C2=O)ccc1OC(=O)c1cccs1	VDR inh inconclusive, Sfp PPTase inh 79.4µM (no result: ALOX12 inh)
O=C(O)c1ccccc1SSc1ccccc1C(=O)O	ALOX12 inh inconclusive, VDR inh inconclusive, Sfp PPTase inh inconclusive, G9a inh 28.2µM
COc1cc2c(cc1OCc1ccccc1)N(C(=O)c1cccc(N(C)C)c1)CC21CCN(C)CC1	none (no result: VDR inh, Sfp PPTase inh, GRP78 ERSR act, G9a inh)
Cc1ccc(CNCCc2ccccc2)s1	none (no result: VDR inh, Sfp PPTase inh, GRP78 ERSR act, G9a inh)
C=C1C(=O)O[C@@H]2C[C@@H](C)[C@@H]3C=CC(=O)[C@@]3(C)[C@@H](O)[C@H]12	VDR inh inconclusive, Sfp PPTase inh 79.4µM, G9a inh 11.2µM!
O=C1NC(=O)N(c2ccccc2)C(=O)/C1=C/c1ccoc1	ALOX12 inh inconclusive, Sfp PPTase inh inconclusive, G9a inh 39.8µM
Cc1c(C(=O)N2CCC3(CC2)OCCO3)oc2ccc(S(=O)(=O)N3CCOCC3)cc12	none
COc1ccc(CNCCc2ccccc2F)c(OC)c1C	ALOX12 inh inconclusive, G9a inh 79µM
COc1ccc(-n2c(/C=C/c3ccc(O)c(OC)c3)nc3ccccc3c2=O)cc1	ALOX12 inh inconclusive (no result: G9a inh)
S=C=NCc1ccccc1	VDR inh 39.8µM (no result: ALOX12 inh)
CN1CC2(CCN(c3nccc(N)n3)CC2)CC1C(=O)O (stereo not drawn)	none (no result: VDR inh, Sfp PPTase inh, GRP78 ERSR act, G9a inh)
CN1CCC2(CC1)N1CC3(C)CN2CC(C)(C1)C3=O	none (no result: VDR inh, Sfp PPTase inh, GRP78 ERSR act, G9a inh)
CN1C(=O)N(C)C(=O)C2(Cc3cc(NC(=O)c4ccc(F)cc4)ccc3N3CCCC32)C1=O (stereo not drawn)	VDR inh inconclusive (no result: G9a inh)
Oc1ccc(/C=N/NP(=S)(c2ccccc2)c2ccccc2)cc1O	ALOX12 inh 32µM, G9a inh inconclusive
CN1C[C@@H](C(=O)N[C@@]2(C)O[C@]3(O)C4CCCN4C(=O)[C@@H](Cc4ccccc4)N3C2=O)C=C2c3cccc4[nH]cc(c34)C[C@@H]21 (stereo partly drawn)	VDR inh 14µM (no result: ALOX12 inh, G9a inh)
COc1cccc(N2C(=O)NC(=O)/C(=C/c3ccc4c(c3)Cc3ccccc3-4)C2=O)c1	ALOX12 inh inconclusive, VDR inh inconclusive, Sfp PPTase inh 56.2µM, G9a inh 7.08µM
Cc1cc(-c2n[nH]c(=S)n2CC(C)C)cs1	ALOX12 inh inconclusive, G9a inh 3.2µM
COc1ccc(/C=C2/C(=O)NC(=O)N(c3ccccc3)C2=O)cc1CN1C(=O)c2ccccc2C1=O	VDR inh 79.4µM, Sfp PPTase inh 50.1µM (no result: ALOX12 inh)
CC(C)[C@@]1(NC(=O)[C@@H]2C[C@@H]3c4cccc5[nH]cc(c45)C[C@H]3N(C)C2)O[C@@]2(O)[C@@H]3CCCN3C(=O)[C@H](Cc3ccccc3)N2C1=O	ALOX12 inh inconclusive, Sfp PPTase inh 79µM!, G9a inh inconclusive
CC(C)C1C(=O)N2CCCC2[C@]2(O)O[C@@](NC(=O)[C@@H]3C=C4c5cccc6[nH]cc(c56)C[C@H]4N(C)C3)(C(C)C)C(=O)N12 (stereo partly drawn)	none (no result: ALOX12 inh, VDR inh, G9a inh)
N#Cc1cccc(-c2ccc(=O)n3c2[C@@H]2C[C@@H](CN(C(=O)Nc4ccccc4)C2)C3)c1	none (no result: VDR inh, Sfp PPTase inh, GRP78 ERSR act, G9a inh)
Oc1ccccc1/C=N/NP(=S)(c1ccccc1)c1ccccc1	none
Oc1ccc(/C=N/NP(=S)(c2ccccc2)c2ccccc2)c(O)c1O	ALOX12 inh inconclusive, Sfp PPTase inh 40µM, G9a inh inconclusive
CCN(CC)C(=O)c1c(C)[nH]c(=S)c(C#N)c1-c1ccco1	ALOX12 inh inconclusive, VDR inh inconclusive, Sfp PPTase inh 1µM, G9a inh 3.16µM
COc1ccc(CNCCc2c[nH]c3ccccc23)c(OC)c1C	ALOX12 inh inconclusive, G9a inh 16µM

Screening data deposited in PubChem by National Center for Advancing Translational Sciences (NCATS).
